CBX7 AlphaScr = blocks human CBX7 binding to H3K27me3 peptide; O95931; AlphaScreen His6-CBX7 / biotin-H3K27me3 peptide binding; active compounds read low; normalised signal (fraction of DMSO) (concentration not given with the values); 66,000 compounds, 1.1% hits; AID 1224903; in the data active means normalised signal below about 0.5
Target sequence (O95931 whole entry, looked up): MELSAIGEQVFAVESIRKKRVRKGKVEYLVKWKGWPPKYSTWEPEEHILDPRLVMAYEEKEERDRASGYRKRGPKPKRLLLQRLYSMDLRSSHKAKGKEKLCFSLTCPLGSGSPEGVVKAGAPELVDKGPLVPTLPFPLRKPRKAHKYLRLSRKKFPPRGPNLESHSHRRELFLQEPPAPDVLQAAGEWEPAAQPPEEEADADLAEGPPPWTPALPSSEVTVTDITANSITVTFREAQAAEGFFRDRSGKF
Each line names hits and unclear results; the compound was inactive in the other large screens; ! = not active in a repeat. The entries come from a sample that favours hits as a whole.

Cc1ccc(C)c(Cn2c(C3CC(=O)N(c4ccccc4F)C3)nc3ccccc32)c1 (stereo unspecified)	none
O=C(Cn1nc(-c2ccccc2)c2cc(Cl)ccc21)NCc1cccs1	none
c1ccc2[nH]c(-c3c[nH]c4ccccc34)nc2c1	none
O=C(CCCN1C(=O)c2cccnc2C1=O)Nc1ccc(Cl)c(C(F)(F)F)c1	none
Cc1ccc(Nc2nc(-c3ccc(-c4ccccc4)cc3)cs2)cc1C	none
CCCCOc1ccc(-c2nc3ncccn3c2NC2CCCC2)cc1	none
COc1ccc(-c2nc(-c3cccs3)c(-c3cccs3)[nH]2)cc1	none
COc1cc(Nc2nc(-c3ccccc3)cs2)c(OC)cc1Cl	none
COc1ccc(OCC(O)Cn2c(=N)n(CCN3CCOCC3)c3ccccc32)cc1 (stereo unspecified)	none
Cc1ccc(-c2noc(CCC(=O)Nc3ccc(F)cc3)n2)cc1	none
CC(C)CCNC(=O)c1ccc2nc(-c3ccco3)c(-c3ccco3)nc2c1	none
O=C(Cn1cnc2sc3c(c2c1=O)CCC3)Nc1ccccc1C(F)(F)F	none
Cc1ccc2[nH]c3c(c2c1)CCCC3Nc1ccccc1 (stereo unspecified)	none
CCCN1C(=O)CC(c2ccc(OC)cc2)Sc2ccccc21 (stereo unspecified)	none
CCOc1ccc(C2NCCc3cc(OCC)c(OC)cc32)cc1 (stereo unspecified)	none
COc1ccc(-c2[nH]ncc2-c2ccc(Br)cc2)c(O)c1	none
N#Cc1nc(COc2ccc(Br)cc2)oc1N1CCN(Cc2ccccc2)CC1	none
O=C(c1ccccc1)c1ccc(-c2[nH]c(-c3cccc(Cl)c3)nc2-c2ccccc2)cc1	none
COc1cc(-c2nc(-c3ccccc3)c(-c3cccs3)[nH]2)cc(OC)c1O	CBX7 AlphaScr 0.48
O=C(NCc1ccc(Cl)cc1)c1ccc2nc(N3CCOCC3)sc2c1	none
O=c1[nH]c(SCc2ccccc2F)nc2c1CCCC2	none
COc1ccccc1CNc1nc(-c2ccccc2F)nc2ccccc12	CBX7 AlphaScr 0.32
CC(C)(C)NCC(=O)Nc1c2c(nc3c1CCC3)CCCC2	none
O=c1cc(Cc2ccccc2)nc2c(-c3ccc(Cl)cc3)c[nH]n12	none
COC(=O)c1ccccc1NC(=O)c1sc2nc(-c3ccccc3)cn2c1C	none
O=C(Nc1ccc(Cc2ccncc2)cc1)c1ncn[nH]1	CBX7 AlphaScr 0.058
CCCn1cnc2cc(NCc3ccccc3OCC)ccc21	none
CC(=O)Nc1ccc(Nc2nc(-c3c(C)nc4ccccn34)cs2)cc1	none
CCc1ccccc1NC(=O)CCc1c(C)nc2cc(-c3cccc(F)c3)nn2c1C	none
Oc1ccc(Nc2nc(-c3ccccn3)cs2)cc1	CBX7 AlphaScr 0.0014
COC(CNC(=O)c1c[nH]c2ccc(S(=O)(=O)N(C)c3cccc(C)c3)cc2c1=O)OC	none
COc1cccc(NC(=O)CCC(=O)Nc2ccc3nc(N4CC(C)CC(C)C4)cc(C)c3c2)c1 (stereo unspecified)	none
Oc1cccc(Nc2nc(-c3ccncc3)cs2)c1	none
COc1ccc(Nc2ncc(C(=O)Nc3cnc4ccccc4c3)c3ccccc23)cc1	none
COCc1nnc(NC(=O)c2ccc(S(=O)(=O)N3CCCC(C)C3)cc2)o1 (stereo unspecified)	none
CCOc1ccc2nc(NC(=O)CCS(=O)(=O)c3ccccc3)sc2c1	none
COC(=O)c1ccc2nc(C)cc(Nc3ccc(F)cc3)c2c1	none
COc1ccc(CN(C(=O)c2ccc(OC(C)C)cc2)C2CCS(=O)(=O)C2)cc1OC (stereo unspecified)	none
Cc1ccn2c(-c3csc(Nc4ccccc4)n3)c(C)nc2c1	none
O=C(Nc1ccc2ccccc2n1)c1ccccc1O	none
Cc1ccc(NC(=O)C2C3C=CC4(CNC(=O)C(c5ccc(F)cc5)N(Cc5cccs5)C(=O)C24)O3)cc1 (stereo unspecified)	none
O=C(NCc1ccc2c(c1)OCO2)[C@H](Cc1ccccc1)N1Cc2ccccc2C1=O	CBX7 AlphaScr 0.44
Brc1ccc(CNc2ccc3c(c2)ncn3-c2ccccc2)cc1	CBX7 AlphaScr 0.24
O=c1[nH]c2ccccc2cc1/C=c1/sc2nc3ccccc3n2c1=O	none
COc1ccc(-c2cn(-c3ccccc3)c(SCC(=O)Nc3ccc(F)cc3)n2)cc1OC	none
N#Cc1nc(-c2ccccc2)oc1N1CCOCC1	none
Cc1ccc2c(c1)C(c1ccccc1)=NNC(c1ccccc1)=N2	none
CCCCn1cnc2cc(NCc3ccccc3Cl)ccc21	CBX7 AlphaScr 0.22
O=C(CCn1nc(-c2ccccc2)ccc1=O)NCc1ccc2c(c1)OCO2	none
Fc1ccc(C(c2ccc(F)cc2)N2CCN(CCCc3c[nH]c4ccccc34)CC2)cc1	CBX7 AlphaScr 0.487
CCCCOc1cccc(-c2nc3c(C(=O)OC)c[nH]n3c2NC2CCCC2)c1	CBX7 AlphaScr 0.2
COc1cc(Nc2nc(-c3ccc(C4CCCCC4)cc3)cs2)c(OC)cc1Cl	CBX7 AlphaScr 0.459!
CCn1cnc2cc(NCc3ccccc3OC)ccc21	none
CCN1CCN(CCCNC(=O)c2cc(=O)[nH]c3ccc(S(=O)(=O)N4CCCC4)cc23)CC1	none
O=C(CCN1C(=O)COc2ccccc21)NCc1ccccn1	CBX7 AlphaScr 0.16
COc1ccc2c(c1)c(=O)c(S(=O)(=O)c1ccc(Cl)cc1)cn2CC(=O)Nc1ccccc1C	none
Cc1n[nH]c(C)c1CCCCOc1ccc(F)cc1	none
CC(=O)Nc1ccc(C(=O)CSc2n[nH]c(-c3ccncc3)n2)cc1	none
NS(=O)(=O)c1ccc(CCNC(=O)c2csc3c2CCCCC3)cc1	none
Cc1ccccc1-c1nc(Cn2c(SCc3cccc(F)c3)nc3ccncc32)c(C)o1	none
COc1cccc(Nc2nc(-c3ccc(OC)c(Br)c3)cs2)c1	none
O=S(=O)(Nc1nc2ccccc2nc1N1CCc2ccccc2C1)c1ccc(Br)cc1	CBX7 AlphaScr 0.4
CCCN1CCN(CCCNC(=O)COc2ccc3c(c2)C(=O)CC(C)(C)O3)CC1	none
CCc1ccc2nc(N3CCC(C(=O)NCc4ccccc4Cl)CC3)sc2c1	none
Cc1nc2cc(NCc3ccc(C(C)C)cc3)ccc2n1C	none
COc1ccc(-c2noc(N(C)CC(=O)Nc3ccccn3)n2)cc1	none
O=C1c2cccnc2C(Nc2ccc(Cl)cc2)N1Cc1ccc(F)cc1 (stereo unspecified)	CBX7 AlphaScr 0.37
CC(=O)NC(CCCN1C(=O)c2ccccc2C1=O)c1nn[nH]n1 (stereo unspecified)	none
CC1CCCN(S(=O)(=O)c2ccc3c(c2)CCN3C(=O)C2CC2)C1 (stereo unspecified)	none
CN1CCN(CCCNC(=O)c2cn(C3CCCC3)c(=O)c3c2c2ccccc2n3C)CC1	none
O=C(NCCN1CCCC1)c1ccc2c(c1)N(Cc1ccccc1Cl)C(=O)c1ccccc1S2	none
Cc1ccc(-n2nc3c(c2NC(=O)c2cccc(Cl)c2)CS(=O)(=O)C3)cc1	none
Cc1onc(-c2ccccc2)c1C(=O)NC(C)CCCC(C)C (stereo unspecified)	none
Cc1ccc([N+](=O)[O-])cc1-c1[nH]c(-c2ccc(F)cc2)nc1-c1ccccc1	CBX7 AlphaScr 0.48
Cc1ccc(-n2cc(-c3ccc4c(c3)OCO4)nc2SCC(=O)Nc2ccc3c(c2)OCO3)cc1	none
Cc1cccc(Nc2nc(-c3ccccn3)cs2)c1	CBX7 AlphaScr 0.16
